In publication PMC8384837, “Expanding the binding specificity for RNA recognition by a PUF domain” one finds binding signal data, which are given here for ten sequences.

Common to all, as to assay: yeast three-hybrid, YBZ-1, SC-Leu-His + 0.5 mM 3-AT, 4 days
Holding throughout (settings): tags: N-Gal4 AD-HA kept; label: inside an RPR1-promoter hybrid RNA with tandem MS2 sites; ssRNA

The target in one assay is PUM1 PUF domain R1-YPR (Homo sapiens, UniProt Q14671 828-1176, S863Y;R864P;Q867R). A digest of the protocol:
(§1)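 A centromeric plasmid in strain YBZ-1 co-expressed Pumilio-1 PUF domain libraries, randomized at the three base-contacting residues of each repeat, with matching RNA elements; the strain carries a LexA–MS2 coat fusion and a HIS3 reporter. After four days on SC-Leu (input) or SC-Leu-His + 0.5 mM 3-AT (selection), the repeat regions were PCR-amplified and Illumina-sequenced. The interaction score is the log change in variant frequency from input to selection, using log2 and a pseudocount of 1 where absent.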

A further assay concerns the target PUM1 PUF domain R5-GRG (Homo sapiens, UniProt Q14671 828-1176, C1007G;Q1011G). A digest of the protocol:
as §1

A further assay has as its target T1, PUM1 PUF domain R6-SYA (Homo sapiens, UniProt Q14671 828-1176, N1043S;Q1047A).
T1 sequence: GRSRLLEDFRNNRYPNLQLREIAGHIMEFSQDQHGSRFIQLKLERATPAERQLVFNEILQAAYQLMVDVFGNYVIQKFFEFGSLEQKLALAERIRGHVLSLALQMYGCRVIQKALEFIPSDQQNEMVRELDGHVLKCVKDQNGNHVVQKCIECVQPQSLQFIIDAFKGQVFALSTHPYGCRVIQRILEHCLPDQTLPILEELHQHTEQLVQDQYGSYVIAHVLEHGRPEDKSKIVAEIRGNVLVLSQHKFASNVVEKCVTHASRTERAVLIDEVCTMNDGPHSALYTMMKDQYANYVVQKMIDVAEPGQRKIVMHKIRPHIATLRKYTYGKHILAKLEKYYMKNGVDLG
The essentials:
as §1

The next assay addresses PUM1 PUF domain R8-SWS (Homo sapiens, UniProt Q14671 828-1176, N1122S;Y1123W;Q1126S). The essentials:
as §1

For another assay, the target named is PUM1 PUF domain R3-VRT (Homo sapiens, UniProt Q14671 828-1176, C935V;Q939T). A digest of the protocol:
as §1

The target of the next assay is PUM1 PUF domain R3-YWG (Homo sapiens, UniProt Q14671 828-1176, C935Y;R936W;Q939G). The essentials:
as §1

Another assay has as its target PUM1 PUF domain R3-WWV (Homo sapiens, UniProt Q14671 828-1176, C935W;R936W;Q939V). A digest of the protocol: as §1
Another assay deals with PUM1 PUF domain R7-RCG (Homo sapiens, UniProt Q14671 828-1176, S1079R;N1080C;E1083G). The essentials: as §1
A further assay addresses PUM1 PUF domain R5-DGA (Homo sapiens, UniProt Q14671 828-1176, C1007D;R1008G;Q1011A). A digest of the protocol:
as §1

Another assay addresses PUM1 PUF domain R3-LFM (Homo sapiens, UniProt Q14671 828-1176, C935L;R936F;Q939M). The essentials: as §1

Turning to “GGCUAGAACUAGUGGAUCCCCCGGCGCCCGGCGGCUCGAGCCCGGGUAAGUGUAAAUCGUCUGCAUGCCGCCGGGCGCCAUGCCUGCAGGUCGACUCUAGAAAACAUG”, the binding signal in the assay with PUM1 PUF domain R1-YPR was 3.29 log2 enrichment (interaction score).

With “GGCUAGAACUAGUGGAUCCCCCGGCGCCCGGCGGCUCGAGCCCGGGUAAGUGUCAAUAGUCUGCAUGCCGCCGGGCGCCAUGCCUGCAGGUCGACUCUAGAAAACAUG”, the binding signal in the assay with PUM1 PUF domain R5-GRG was 0.84 log2 enrichment (interaction score).

On to “GGCUAGAACUAGUGGAUCCCCCGGCGCCCGGCGGCUCGAGCCCGGGUAAGUGUAAAUAGUCUGCAUGCCGCCGGGCGCCAUGCCUGCAGGUCGACUCUAGAAAACAUG”, for which the binding signal with PUM1 PUF domain R6-SYA is 2.48 log2 enrichment (interaction score); with PUM1 PUF domain R8-SWS, 2.46 log2 enrichment (interaction score); with PUM1 PUF domain R5-GRG, 3.08 log2 enrichment (interaction score); with PUM1 PUF domain R3-VRT, 3.97 log2 enrichment (interaction score); in the assay with PUM1 PUF domain R3-YWG it was 4.94 log2 enrichment (interaction score).

Turning to “GGCUAGAACUAGUGGAUCCCCCGGCGCCCGGCGGCUCGAGCCCGGGUAAGUGUAAUUAGUCUGCAUGCCGCCGGGCGCCAUGCCUGCAGGUCGACUCUAGAAAACAUG”, the binding signal with PUM1 PUF domain R3-WWV is 2.73 log2 enrichment (interaction score); in the assay with PUM1 PUF domain R3-YWG it was 4.54 log2 enrichment (interaction score).

Turning to “GGCUAGAACUAGUGGAUCCCCCGGCGCCCGGCGGCUCGAGCCCGGGUAAGUGUGAAUAGUCUGCAUGCCGCCGGGCGCCAUGCCUGCAGGUCGACUCUAGAAAACAUG”, the binding signal with PUM1 PUF domain R5-GRG is 3.07 log2 enrichment (interaction score).

Consider “GGCUAGAACUAGUGGAUCCCCCGGCGCCCGGCGGCUCGAGCCCGGGUAAGUGUAAAUUGUCUGCAUGCCGCCGGGCGCCAUGCCUGCAGGUCGACUCUAGAAAACAUG”, for which the binding signal in the assay with PUM1 PUF domain R1-YPR is 5.44 log2 enrichment (interaction score).

Regarding “GGCUAGAACUAGUGGAUCCCCCGGCGCCCGGCGGCUCGAGCCCGGGUAAGUUUAAAUAGUCUGCAUGCCGCCGGGCGCCAUGCCUGCAGGUCGACUCUAGAAAACAUG”, the binding signal with PUM1 PUF domain R7-RCG is 2.43 log2 enrichment (interaction score).

Take “GGCUAGAACUAGUGGAUCCCCCGGCGCCCGGCGGCUCGAGCCCGGGUAAGUGUUAAUAGUCUGCAUGCCGCCGGGCGCCAUGCCUGCAGGUCGACUCUAGAAAACAUG”: the results for the binding signal in the assay with PUM1 PUF domain R5-DGA and in the assay with PUM1 PUF domain R5-GRG were 2.6 log2 enrichment (interaction score) and 3.72 log2 enrichment (interaction score), respectively.

As for “GGCUAGAACUAGUGGAUCCCCCGGCGCCCGGCGGCUCGAGCCCGGGUAAGCGUAAAUAGUCUGCAUGCCGCCGGGCGCCAUGCCUGCAGGUCGACUCUAGAAAACAUG”, the binding signal with PUM1 PUF domain R8-SWS was 2.67 log2 enrichment (interaction score).

With “GGCUAGAACUAGUGGAUCCCCCGGCGCCCGGCGGCUCGAGCCCGGGUAAGUGUAAGUAGUCUGCAUGCCGCCGGGCGCCAUGCCUGCAGGUCGACUCUAGAAAACAUG”, the binding signal was 4.18 log2 enrichment (interaction score) with PUM1 PUF domain R3-WWV, 6.77 log2 enrichment (interaction score) with PUM1 PUF domain R3-YWG and 5.47 log2 enrichment (interaction score) in the assay with PUM1 PUF domain R3-LFM.
